# Records with an inconclusive call do not appear. Calls of active or inactive are those of the source. The call rests on the fitted dose curve; in most records, active means well fitted inhibition curve with a large enough effect; inconclusive means small, poorly fitted or top-dose-only effect; inactive means flat fitted curve, though single readings scatter.
# Biological target: Calcium and integrin-binding protein 1 (Homo sapiens) (UniProt Q99828)
# Assay: Primary qHTS for Identification of Calcium Integrin Binding Protein 1 (CIB1) Competitor (AID 1508620); further: top concentration of the series differs between compounds
# Details: CIB1-GST / FITC-alphaIIb peptide fluorescence polarization; series mostly up to 114 µM; activity change, negative = inhibition: at the top concentration
# Method in brief: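 Fluorescence polarization competition: GST-tagged CIB1 (1 uM final) preincubated with compound 15 min at room temperature, then FITC-labelled alphaIIb peptide (100 nM final) added. After 15 min at room temperature, polarization read at Ex 480/Em 540.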
# On the % scale 0 is the no-effect control and ±100 the full control effect.
# Chain of Calcium and integrin-binding protein 1 (Homo sapiens) (Q99828 whole entry, looked up): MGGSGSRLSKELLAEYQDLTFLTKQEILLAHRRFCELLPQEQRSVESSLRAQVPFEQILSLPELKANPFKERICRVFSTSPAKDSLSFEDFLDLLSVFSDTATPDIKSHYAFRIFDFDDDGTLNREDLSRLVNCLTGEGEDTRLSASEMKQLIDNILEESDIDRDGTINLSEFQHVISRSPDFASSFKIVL
Compound,"activity change, negative = inhibition",Potency
Cc1cc(N[S+](=O)([O-])c2ccc(NC(=O)Cc3ccc4nccnc4c3)cc2)no1,-10.7% (inactive),–
O=C(/C=C/c1ccc2c(c1)OCO2)Nc1cccc([S+](=O)([O-])Nc2ccccc2F)c1,–,inactive
Cc1cnc(-c2ccccc2C(C)C)nc1NCc1ccc(C#N)cc1,-3.47% (inactive),–
COCCCc1cc(F)c(S(=O)(=O)N2CCN(S(=O)(=O)c3ccc4c(c3)OCCO4)CC2)cc1F,1.13% (inactive),–
CCCCNC(=S)NCCCc1cnc[nH]1,1.6% (inactive),–
FC(F)(F)c1ccccc1-c1nc(NCc2ccc(-c3cccnc3)cc2)c2sccc2n1,-2% (inactive),–
CCOc1ccc(CCNC(=O)c2cc3sccc3[nH]2)cc1OCC,1.24% (inactive),–
O=C(/C=C/c1ccc(F)cc1)Nc1cccc([S+](=O)([O-])Nc2ccccc2F)c1,–,inactive
CC(=O)NC(c1cc(Cl)c2ccccc2c1O)C1CC1 (stereo not given),-0.272% (inactive),–
COc1ccc(OC)c(NC(=O)c2ccccc2OC(C)=O)c1,3.02% (inactive),–
Cc1ccc(N[S+](=O)([O-])c2cc3c(cc2CCc2ccccc2)NC(=O)CO3)cc1C,4.54% (inactive),–
Cc1cc(C)n2ncc(C(=O)Nc3ccc(Cl)c(Cl)c3)c2n1,6.27% (inactive),–
Cc1cc(-c2nnc3n2CCC3)c(C)n1-c1ccccc1,5.46% (inactive),–
C=CCNc1oc(-c2cccc(F)c2)nc1C#N,-12.7% (inactive),–
CCC(=O)NC(c1cccs1)c1cc([N+](=O)[O-])c2cccnc2c1OC (stereo not given),-13.6% (inactive),–
O=C1CCCC2=C1C(c1[nH]ncc1Cl)N=C(Nc1nc3cccc(Cl)c3o1)N2 (stereo not given),-6.4% (inactive),–
N#Cc1nc(Nc2cccc(Br)c2)nc(NC2CCCC2)n1,5.09% (inactive),–
O=S(=O)(c1ccc2c(c1)OCCO2)N1CCN(S(=O)(=O)c2ccccc2OC(F)(F)F)CC1,-5.46% (inactive),–
Cc1noc(C)c1-c1csc(N2CCC(C(N)=O)CC2)n1,3.82% (inactive),–
CN(C)c1ccc2nc(NC(=S)N3CCN(c4cccc(C(F)(F)F)c4)CC3)sc2c1,3.2% (inactive),–

Compound,"activity change, negative = inhibition",Potency
O=C(O)c1ccc2c(c1)C(=O)N([C@H](Cc1ccc(O)c(O)c1)C(=O)O)C2=O,-3.04% (inactive),–
CC(C)(C)n1cnc2cc(C(=O)N3CCCCC3)ccc21,8.77% (inactive),–
Cc1cccc(CNc2ccnc(-c3ccc(C(F)(F)F)cc3)n2)c1,2.56% (inactive),–
Cc1noc(C)c1-c1ccc2ncnc(NCc3ccc(-c4ccccc4)cc3)c2c1,4.23% (inactive),–
COc1ccc(C2Nc3ccccc3C(=O)N2Cc2ccccc2)cc1Oc1ccc(NC(C)=O)cc1 (stereo not given),6.85% (inactive),–
O=C(CNC(=O)c1ccc(-c2ccccc2)cc1)OC(C(=O)Nc1cc(C(F)(F)F)ccc1Cl)c1ccccc1 (stereo not given),-0.854% (inactive),–
Cc1ccsc1CN(C)c1ncnc2ccc(-c3ccoc3C)cc12,-12.8% (inactive),–
NC(=O)C1CCN(c2nc(-c3cccc4ccccc34)cs2)CC1,-3.58% (inactive),–
O=c1c2ccccc2nc2sc(Nc3ccc4c(c3)CNC4)nn12,9.1% (inactive),–
CCC(=O)NC(c1cc(Cl)c2cccnc2c1O)C(C)C (stereo not given),-8.8% (inactive),–
O=S(=O)(c1cccc(Cl)c1)N1CCN(S(=O)(=O)c2ccc3c(c2)OCCO3)CC1,2.38% (inactive),–
O=C(Nc1ccc2ccccc2c1)Nc1nnc(-c2ccc(O)cc2)s1,1.92% (inactive),–
CC(=O)Nc1ccc(CNc2ncnc3ccc(-c4c(C)noc4C)cc23)cc1,1.71% (inactive),–
COc1ccnc(NC(=S)N2CCN(c3ccc4ccccc4n3)CC2)c1,-10.9% (inactive),–
Oc1ccc(Nc2nc(-c3ccncc3)nc3ccccc23)cc1F,-12.1% (inactive),–
COc1cc(F)cc(F)c1[S+](=O)([O-])N1CCN([S+](=O)([O-])c2ccc3c(c2)OCCO3)CC1,1.46% (inactive),–
O=C1CCc2cc(S(=O)(=O)Nc3ccc(F)cc3)ccc2N1,8.76% (inactive),–
Cc1cc(N[S+](=O)([O-])c2ccc(NC(=O)Cc3ccc(Cl)nc3)cc2)no1,-12.3% (inactive),–
COc1ccc(C2c3c(nc(Cc4ccccc4)[nH]c3=O)Oc3ccc4ccccc4c32)cc1OC (stereo not given),1.52% (inactive),–
CC(C)(C)c1ccc(-n2cnc3cc(C(=O)N4CCCCC4)ccc32)cc1,0.337% (inactive),–
